From ChEMBL document CHEMBL3988442, “University of Dundee, Small-Polar-MMV Screening Library” (2021)
About 13,000 (27%) of roughly 48,000 compounds showed an effect of 50% or more. This is one part of the list.

System: Wolbachia pipientis
Assay: Anti-Wolbachia Cell-Based Screen
Format: functional
Set-up: scale not given: in the data most compounds retested in dose-response had high values
Conditions: 5 µM

SMILES | Percent Effect
O=C(NCc1ccccn1)NC1CCCN(c2ncccn2)C1 (stereo unspecified) | 20.37%
Cn1c(Nc2cn[nH]c2)c(C#N)c(=O)n(C)c1=O | -4.688%
Fc1cnc(NCC2Cn3nnc(-c4ccccc4)c3CO2)nc1 (stereo unspecified) | -26.66%
C1CC(CN2C[C@@H]3C[C@@H](c4nnc(C5CC5)o4)O[C@@H]3C2)C1 | 108.7%
Clc1cccc(-c2nc(CNC3CCc4ncnn4C3)co2)c1 (stereo unspecified) | 112.7%
Cc1cc(-c2ccc(=O)n(C3CCN(S(C)(=O)=O)CC3)n2)c(C)o1 | 123.5%
Cc1cc(C)n(C2CCCN(C(=O)CN(C)C3CC3)C2)n1 (stereo unspecified) | -13.37%
Cc1ccc(C(=O)N2CCN(Cc3ccsc3)CC2)n1C | -3.003%
CN(Cc1cnn(C)c1)C(=O)CN1CCCCC1Cn1cncn1 (stereo unspecified) | -1.261%
Cc1nc(-c2cc(F)c3c(c2)CC(CN)O3)c[nH]1 (stereo unspecified) | 4.344%
Cc1ccc(CNC(=O)CN2CCN(CCO)CC2)s1 | 0.0165%
CCn1ncnc1CN(CCOC)Cc1ccc(C)cc1 | -0.7993%
CC(C)c1nn(C)c(N2CCOCC2)c1CNC(C)c1cccs1 (stereo unspecified) | 1.351%
CCCN1CCC(Cc2noc(-c3cccnc3OC)n2)CC1 | 111%
CC(NC(=O)Nc1nccs1)c1cccnc1 (stereo unspecified) | -1.338%
Cc1ccccc1C(C#N)NC(=O)CCCOc1cccnc1 (stereo unspecified) | 81.76%
CCOc1ccc(-c2c(C#N)c(N)nc3c2COCC3)cn1 | 106.3%
Cn1cnc(S(=O)(=O)NCC2CCN(C(=O)Oc3ccccc3)CC2)c1 | -16.29%
Cc1ccc2c(c1)CN(C(=O)c1ccncc1)C(CN(C)C)CO2.Cl (stereo unspecified) | 112.6%
CCCOc1ccc(CNC(=O)N2CCC(C(N)=O)C2)cc1 (stereo unspecified) | 0.5279%
CCN1CCOCC12CCN(c1cnccn1)CC2.O=C(O)C(F)(F)F | 94.98%
Cc1cc(CN(C)C2CCCN(c3cccnn3)C2)no1 (stereo unspecified) | 110.4%

SMILES | Percent Effect
Cc1cccc2nc(CSCc3nnnn3C(C)C)cn12 | -17.34%
Cc1ncccc1C(=O)NCc1ccccc1CN(C)Cc1ccco1 | 15.52%
CN1CCCN(C(=O)c2nnn(-c3ccc(C(F)(F)F)cc3)n2)CC1 | 20.55%
Cc1cccc(CC(=O)NC2CCN(C(=O)NC(C)(C)C)CC2)c1 | 5.736%
Cn1cc(C(=O)CC2CCCN2C(=O)c2n[nH]c3ccccc23)cn1 (stereo unspecified) | -3.127%
CN(Cc1ccoc1)C(=O)C1CC(=O)N(Cc2ccncc2)C1 (stereo unspecified) | 3.123%
Cc1occc1C(=O)N1C[C@@H]2CCCO[C@@H]2[C@H](NS(C)(=O)=O)C1 | 108.4%
Cc1ccc(S(=O)(=O)N(C)Cc2nccs2)cc1N(C)C | 7.403%
CCN1CC(CN(C)Cc2nc(-c3ccc(C)o3)oc2C)CC1=O (stereo unspecified) | 106.5%
COc1cccc(CN2CCC3(CCN(c4ncc(F)cn4)CC3)C2)c1.O=C(O)C(F)(F)F | -1.729%
CN(C)CCN1CCOCC2(CCCN(C(=O)c3cccc(O)c3)C2)C1 (stereo unspecified) | -3.261%
Cc1cccc(-c2nc(C)nn2CC(=O)NC2CCCC2)c1 | 6.583%
Cc1ccc(CN(CCCn2ccnc2)Cc2c[nH]cn2)s1.O=C(O)CC(O)(CC(=O)O)C(=O)O | -8.779%
CNC(=O)C(C)(C)N1CCC[C@H]1C(=O)NCCN(C)C.Cl | 11.97%
CCn1nc(C)c(CCNC(=O)C2CCCN(CC(N)=O)C2)c1C (stereo unspecified) | -1.587%
COc1cccc(C(=O)Nc2ccc(OCCC(N)=O)cc2)c1OC | 3.494%
CC(C)C(C)N(C)Cc1nnc(-c2ccco2)o1 (stereo unspecified) | -1.497%
Cc1nc(C)n(CC2CCCN2Cc2cn3c(C)cccc3n2)n1 (stereo unspecified) | -8.673%
O=C(c1n[nH]cc1Cl)N1CCOC(Cc2cccc(C(F)(F)F)c2)C1 (stereo unspecified) | 16.6%
Cc1ccc(CNC(=O)Nc2nccs2)cn1 | 93.38%
CN1CCN(c2cc(CNC(=O)c3ccc(=O)[nH]n3)ccn2)CC1 | 7.081%
O=C(c1ccc[nH]1)N1CCN(C(c2ccccc2)C(F)(F)F)CC1 (stereo unspecified) | -1.01%

SMILES | Percent Effect
Cc1ccc(N2CCCC3(COCCN(c4ccccn4)C3)C2)nn1.O=C(O)C(F)(F)F (stereo unspecified) | 88.94%
CC(CCc1ccc(F)c(F)c1)NS(=O)(=O)Cc1ccon1 (stereo unspecified) | 102%
CNc1ccnc(N2C[C@@H]3CC[C@H](C2)N(CCOC)C3=O)n1 | -5.532%
O=S(=O)(NCCN1CC=CC1)c1cncc(Cl)c1 | -9.615%
CN1CC(C(=O)NCc2ccc(Br)cc2F)CC1=O (stereo unspecified) | 97.3%
CN1C(=O)CCN(C(=O)C2CCCCC2)c2ccccc21 | -31.28%
CC(C)C1CN(C(=O)c2ccccc2)CCS1 (stereo unspecified) | -3.784%
CCc1nnc2ccc(NCC3(O)CCOCC3)nn12 | -3.397%
CCC1(c2ccc(NS(=O)(=O)c3cccs3)cc2)CCC(=O)NC1=O (stereo unspecified) | 2.702%
Cc1nnsc1CN1C[C@@H]2CC[C@H](C1)N(Cc1c(C)noc1C)C2=O | 10.64%
COCCN1CCc2cc(C(=O)N(C)C)c(NC(C)C)nc2CC1.O=C(O)C(F)(F)F.O=C(O)C(F)(F)F | 7.689%
CCSc1cncc(NCc2ccc(N3CCNC(=O)C3)cc2)n1 | -9.871%
CCOCCC(=O)NC(c1noc(C)n1)c1ccccc1F (stereo unspecified) | -21.83%
Cc1nccc(CNC(=O)CCc2c(C)nc3cc(O)nn3c2C)n1 | 98.09%
COCCN1CCN(CC(=O)N(C)Cc2ccc(C)o2)CC1C (stereo unspecified) | 6.475%
COCC(=O)N1CCc2ccc(=O)n(Cc3csc(C)n3)c2CC1.O=C(O)C(F)(F)F | -6.118%
CS(=O)(=O)c1ccc(C(=O)N2CCCC(n3ccnc3)C2)cc1 (stereo unspecified) | 96.86%
O=C(NC[C@H]1OC[C@@H]2CCN(c3ccccn3)C[C@@H]21)c1ccco1 | -8.109%
Cc1cc(C(=O)N(C)CCCn2cccn2)nc(N)n1 | 99.09%
COc1ccc(OCc2nc(C(=O)NCCN3CCOCC3)co2)cc1 | -20.12%
CN(C)C(=O)N1CCCC(C(=O)N(C)CCCc2cnn(C)c2)C1 (stereo unspecified) | 4.306%
Cn1cc(C2CCCN2C(=O)c2cnc(-c3ccco3)s2)cn1 (stereo unspecified) | 97.73%

SMILES | Percent Effect
Cc1cc(C)c(CNC(=O)N2CCCC2C(N)=O)c(=O)[nH]1 (stereo unspecified) | 4.239%
O=C(CC1Cn2ncnc2NC1=O)Nc1ccc(F)c(F)c1 (stereo unspecified) | 110.9%
CCc1nnc2n1CCN(C(=O)C(OC)c1ccccc1)C2 (stereo unspecified) | -1.714%
CSc1ncc(C(=O)NCc2cc3n(n2)CCCN(CC(C)C)C3)cn1 | 10.82%
CNc1cncc(C2CCCN2C(=O)CCn2ccnc2C(C)C)n1 (stereo unspecified) | 103%
O=C(NCCCN1CCOCC1)Nc1cnc2cc(Cl)ccc2c1O | -16.9%
CN(C)Cc1cc(=O)n2c(n1)CN(CC1CCOCC1)CCC2 | -13.06%
O=C(c1ccoc1)N1CCCN(CC2CCOc3ccccc3C2)CC1 (stereo unspecified) | -7.228%
COCC1CCN(C(=O)c2cccc(S(=O)(=O)NC3CCCC3)c2)C1 (stereo unspecified) | 8.028%
CC(C)OCCCNC(=O)N(C)C(C)c1ccc(-n2cncn2)cc1 (stereo unspecified) | -7.098%
CCOC1CCN(CCc2nc(-c3cccc(Cl)c3)no2)CC1 | 9.803%
CCOc1c(Br)cc(CNC(C)c2nnc3n2CCC3)cc1OC (stereo unspecified) | -3.79%
CC(C)c1noc(C(C)N2CCN(Cc3ccccc3C#N)CC2)n1 (stereo unspecified) | -2.438%
CN(C)CCN1CCOCC2(CCCN(C(=O)c3ccccc3)C2)C1.O=C(O)C(F)(F)F.O=C(O)C(F)(F)F (stereo unspecified) | -4.449%
Cc1nc(CNC(C)c2cccc(N3CCCC3=O)c2)cs1.Cl (stereo unspecified) | -6.766%
CC(C)N1CCC(C(=O)N(C)CC(=O)c2ccc(O)cc2)CC1 | -30.04%
CCN(CC)C(=O)[C@@H]1C[C@@H](N)CN1C(=O)c1cc2c([nH]c1=O)CCC2 | -5.971%
CC(=O)Nc1ccc(CNC2CCCSC2)cc1 (stereo unspecified) | -9.842%
CCS(=O)(=O)N1CCC2(CN(c3cccc(C)n3)C2)C1.O=C(O)C(F)(F)F | 1.878%
N#Cc1ccccc1OCCN1CCCC1Cn1cccn1 (stereo unspecified) | 7.756%
CSc1ncccc1C(=O)N1C[C@H]2CC[C@@H]1CN(CC(=O)N(C)C)C2 | -12.01%
Cc1nn(C)cc1S(=O)(=O)N[C@@H]1CCC[C@@H](n2ccnc2)[C@@H]1O | 85.24%

SMILES | Percent Effect
Cc1ncsc1CCN(C)Cc1ccc(Br)o1 | 8.382%
O=C(O)C(F)(F)F.O=C(O)C(F)(F)F.c1cncc(OCc2nnn3c2CN(Cc2ccsc2)CCC3)c1 | -20.94%
CN(C)C(=O)c1cccc(C2CCN(c3ncccn3)CC2)n1 | 135.8%
CCc1cc(O)n2nc(C3CCN(C(=O)c4ccccn4)CC3)cc2n1 | 117.9%
COc1cccc(CN2CCC(c3nccn3C(C)C)CC2)c1 | 7.494%
Cc1csc(N2CCC(NCC3(O)CCc4ccccc43)CC2)n1 (stereo unspecified) | -8.914%
O=C1CCC2(CCOC2)CN1Cc1ccc2nsnc2c1 (stereo unspecified) | -12.42%
Cc1cc(CN2CCC3(CC2)CC(C(=O)O)N(C(=O)C2CC2)C3)oc1C (stereo unspecified) | -10.16%
CCCc1cc(=O)[nH]c2nnc(SCC(=O)NCCc3ccccc3)n12 | 12.93%
C[C@H]1CN2C[C@H](O)CC2CN1Cc1ccc2nccnc2c1.Cl (stereo partly specified) | 75.9%
Cc1nc(CC(=O)N2CCc3nc(-c4cnccn4)nc(O)c3C2)cs1 | 88.77%
O=C(NCC(F)(F)F)C(c1cccnc1)N1CCCC1 (stereo unspecified) | -5.02%
CCNC(=O)[C@@H]1CCCN1[C@@H](C(=O)NC)c1ccccc1OC.Cl | 2.638%
Cc1nccc(NCc2cncc3c2CCN(CCN(C)C)C3)n1 | 100%
CCOc1ccccc1OC1CCN(C(=O)c2cc[nH]n2)CC1 | -11.18%
O=C(O)C(F)(F)F.O=C(O)C(F)(F)F.O=C1CCC2(CCCN(Cc3nccs3)C2)N1CC1CC1 (stereo unspecified) | -83.2%
O=C(NC1CC(=O)N(C2Cc3ccccc3C2)C1)c1csnn1 (stereo unspecified) | -8.023%
CC(C)c1nc(C2CCCN(C(=O)CCn3ccnc3)C2)no1 (stereo unspecified) | -0.5429%
